Compound activity from PubChem BioAssay.
Mtb betalactam = beta-lactam sensitization of Mtb H37Rv; 330,000 tested, 0.27% active; M. tuberculosis H37Rv growth with meropenem, percent inhibition; inhibition, % at 25 µM; call rule not given here;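 further: growth measured after seven days incubation then overnight dye step; 0% = bacteria only wells and 100% = bacteria with antibiotic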
MazEF act = increases E. coli MazEF RNase cleavage of RNA; 350,000 tested, 0.32% active; activation, % at 20 µM; FAM/BHQ RNA-DNA oligo cleavage fluorescence, 5 h; P0AE70; in the data active means activation above about 50%
TcdB GH inh = inhibitors of Clostridioides difficile toxin B glycohydrolase | P18177 | TcdB glycohydrolase enzymatic assay, plate reader | inhibition, % at 9.99 µM | 350,000 tested, 0.24% active | AID 652162; in the data active means inhibition above about 10%
RecA splice inh = Mtb RecA intein splicing inhibition; 290,000 tested, 0.75% active; cell-free RecA intein splicing, fluorescence; inhibition, % (test concentration not listed); in the data active means inhibition above about 30%;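 further: 0% = vehicle wells and 100% = reference inhibitor control wells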
Target sequence (P9WHJ3 whole entry, looked up, canonical isoform): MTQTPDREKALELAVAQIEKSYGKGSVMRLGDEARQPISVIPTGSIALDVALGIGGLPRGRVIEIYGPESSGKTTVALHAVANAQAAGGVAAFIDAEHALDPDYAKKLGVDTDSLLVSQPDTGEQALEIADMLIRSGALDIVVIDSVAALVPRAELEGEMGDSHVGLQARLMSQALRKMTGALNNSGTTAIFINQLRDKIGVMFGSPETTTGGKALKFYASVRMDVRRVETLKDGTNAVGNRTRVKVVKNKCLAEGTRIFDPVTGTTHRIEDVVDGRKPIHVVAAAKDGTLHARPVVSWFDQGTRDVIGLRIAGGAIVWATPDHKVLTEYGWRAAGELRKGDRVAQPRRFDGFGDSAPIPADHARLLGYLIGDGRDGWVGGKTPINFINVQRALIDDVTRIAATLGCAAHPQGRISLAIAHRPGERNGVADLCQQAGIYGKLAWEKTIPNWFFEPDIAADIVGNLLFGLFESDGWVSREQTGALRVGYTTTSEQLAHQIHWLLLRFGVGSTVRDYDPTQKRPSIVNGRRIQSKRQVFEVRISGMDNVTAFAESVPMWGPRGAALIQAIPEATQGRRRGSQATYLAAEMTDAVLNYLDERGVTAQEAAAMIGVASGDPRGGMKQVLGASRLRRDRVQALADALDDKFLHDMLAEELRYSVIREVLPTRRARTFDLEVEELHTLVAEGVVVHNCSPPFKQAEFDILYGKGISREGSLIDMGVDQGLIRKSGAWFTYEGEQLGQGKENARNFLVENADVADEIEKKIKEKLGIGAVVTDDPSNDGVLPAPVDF
Rv3671c inh = inhibitors of M. tuberculosis serine protease Rv3671c | inhibition, % at 5.96 µM | P9WHR9 | 320,000 tested, 0.048% active; in the data active means inhibition above about 38%;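 further: extracellular domain of Rv3671c used as enzyme; 0% = enzyme with DMSO and 100% = no enzyme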
Mtb UGM inh = inhibitors of M. tuberculosis UDP-galactopyranose mutase | P9WIQ1 | purified UGM, fluorescence polarization probe displacement | inhibition, % at 10 µM | 320,000 tested, 0.06% active | AID 504406; in the data active means inhibition above about 10%, passing the limit was not always enough
* marks the source's active call; other numbers are inactive results; . = not tested or not shown; + = active, no number; ! = a repeat was not active. Only some compounds are listed: those with a hit (about 0.97% of all), similar ones and a draw of the others.

SMILES	Mtb betalactam	MazEF act	TcdB GH inh	RecA splice inh	Rv3671c inh	Mtb UGM inh
C[C@@H]1CN([C@H](C)CO)S(=O)(=O)c2ccc(-c3ccccc3)cc2O[C@H]1CN(C)S(C)(=O)=O	.	.	-5	.	.	.
CC1C(=O)NN=C1c1ccc([N+](=O)[O-])cc1 (configuration not stated)	.	1	10*	.	.	.
CCOCC(=O)Nc1cc(Cl)ccc1C	-1	1	10*	0	2	2
COc1ccccc1NC(=O)N(C)C[C@@H]1OCc2ccccc2-c2ccccc2C(=O)N([C@@H](C)CO)C[C@@H]1C	.	.	0	.	.	.
O=C(Cc1ccccn1)N1CC2(C1)[C@@H](c1ccccc1)[C@@H](CO)N2C(=O)c1cccnc1	.	.	-1	.	.	.
C[C@H]1CN([C@@H](C)CO)C(=O)c2cc(NS(=O)(=O)c3ccc(F)cc3)ccc2O[C@@H]1CN(C)Cc1ccncc1	.	.	0	.	.	.
CCCCC1(C)OC(=O)C(=Cc2c[nH]c3ccccc23)C(=O)O1 (configuration not stated)	6	235*	0	0	-1	-3
O=C1/C(=N\S(=O)(=O)c2cccs2)C([n+]2cccc(Cc3ccccc3)c2)=C([O-])c2ccccc21	4	271*	.	5	-36	9
CC(=O)N1CC2(C1)[C@H](c1ccc(-c3ccccc3C)cc1)[C@H](CO)N2C(C)=O	.	.	-1	.	.	.
O=C([C@H]1[C@H](CO)[C@H]2Cn3c(cccc3=O)[C@@H]1N2CC1CCCC1)N1CCc2ccccc2C1	.	.	-2	.	.	.
O=[N+]([O-])c1ccc(-c2nc(Nc3cccc(O)c3)c3ccccc3n2)cc1	2	123*	2	0	-61	-1
COc1cccc2cc(-c3nc(-c4cccs4)cs3)c(=O)oc12	-5	99*	.	-5	-22	0
CN1CC=C2C(C#N)=C(N)C(C#N)(C#N)C(CCc3ccccc3)C2C1 (configuration not stated)	-7	20	.	-22	-7	2
O=C(Nc1ccccc1)Nc1ccc2c(c1)[C@@H]1C[C@H](CC(=O)N3CCCCC3)O[C@H](CO)[C@@H]1O2	.	.	0	.	.	.
COc1ccc(CNC(=O)C[C@@H]2C[C@@H]3c4cc(NC(=O)C5CCC5)ccc4O[C@@H]3[C@H](CO)O2)cc1	.	.	-6	.	.	.
CC(C)(C)c1ccc(-n2nc(C(N)=O)c(O)cc2=O)cc1	-6	-4	1	-4	1	1
CC1CCN(S(=O)(=O)c2ccc3c(c2)c(=O)c(C(=O)NCc2ccco2)cn3C)CC1	-11	-8	.	2	-15	-1
CC(C)(C)c1ccc(C(=O)Cn2cnnc2C#N)cc1	19	-2	1	34*	-12	0
COc1ccc(-c2nc(N)ncc2-c2ccccc2)c(O)c1	4	-8	0	-1	-3	-1
Oc1ccc(NC(=S)Nc2ccccc2)cc1	-5	-5	11*!	-3	-4	0
C[C@@H]1CN([C@@H](C)CO)C(=O)c2cc(NS(=O)(=O)c3cn(C)cn3)ccc2O[C@@H](C)CCCCO[C@H]1CN(C)Cc1ccncc1	.	.	0	.	.	.
C[C@@H]1CN([C@@H](C)CO)C(=O)c2cc(NC(=O)Nc3ccc(F)cc3)ccc2O[C@H]1CN(C)S(=O)(=O)c1cn(C)cn1	.	.	0	.	.	.
O=C(CCl)Nc1c2c(nn1-c1ccccc1)CSC2	99	17	0	35*	-1	0
CCn1c2ccc(Cl)cc2c2nc3ccccc3nc21	7	-9	.	1	-2	-2
Cc1ccc(C2NC(=O)NC(O)(C(F)(F)F)C2C(=O)c2ccccc2)o1 (configuration not stated)	12	-7	.	-1	-7	0
SMILES	Mtb betalactam	MazEF act	TcdB GH inh	RecA splice inh	Rv3671c inh	Mtb UGM inh
C[C@@H]1CCCCO[C@H](CN(C)C(=O)NC2CCCCC2)[C@@H](C)CN([C@@H](C)CO)C(=O)c2cc(NC(=O)C3CCCCC3)ccc2O1	.	.	1	.	.	.
O=C(O)c1cc(-c2ccccc2Cl)n(-c2ccc(F)cc2)n1	0	12	2	0	-3	0
CCS(=O)(=O)Nc1ccc2c(c1)C(=O)N(C)[C@@H]1CC[C@H](CC(=O)NC)O[C@H]1CO2	.	.	-1	.	.	.
CC(C)(C)NC(=O)C1Cc2ccccc2CN1C(=O)Nc1cccc(Cl)c1 (configuration not stated)	-15	113*	.	0	2	2
CCCC(=O)Nc1ccc2c(c1)OC[C@H](C)N(Cc1ccccc1F)C[C@@H](C)[C@@H](OC)CN(C)C2=O	.	.	0	.	.	.
C[C@@H]1CN([C@H](C)CO)C(=O)c2cc(/C=C/c3ccccc3)cnc2O[C@H]1CN(C)C(=O)C1CCC1	.	.	-3	.	.	.
CC(Sc1nnc(-c2cccs2)n1Cc1ccccc1)C(=O)NCc1ccc2c(c1)OCO2 (configuration not stated)	-19	64*	.	0	1	-6
Nc1c(C(=O)Nc2ccccc2F)sc2nc(Cc3ccccc3)cc(C(F)(F)F)c12	3	+	1	-16	6	26*
COc1cccc(-c2ccc3c(c2)[C@@H]2[C@@H](CCN2C(=O)CN2CCOCC2)[C@@H](CO)N3)c1	.	.	1	.	.	.
CCO/C=C1/C(=O)N(c2ccc(OC)cc2)C(=O)c2ccccc21	8	6	-1	3	-10	-1
COc1ccc(-c2ccc3c(c2)[C@@H]2[C@@H](CCN2C(=O)CN2CCOCC2)[C@H](CO)N3)cc1	.	.	12*	.	.	.
Cc1ccc(S(=O)(=O)Nc2ccc3c4c(cccc24)CC3)c(C)c1	10	1	.	-1	-9	-1
Cc1cc2nc3ccc(=[N+](C)C)cc-3sc2cc1N	.	-12	.	31*	.	.
O=[N+]([O-])C(/C=C(\Cl)[N+](=O)[O-])=C1N(Cc2ccc(Cl)nc2)CCN1Cc1ccc(Cl)nc1	8	-21	.	61*	-1	0
CN1CCc2nc(SCC(=O)Nc3ccc(F)cc3)c(C#N)cc2C1	-1	.	.	33*	-12	1
C[C@@H]1CCCCO[C@@H](CN(C)C(=O)Nc2ccc(C(F)(F)F)cc2)[C@H](C)CN([C@H](C)CO)C(=O)c2cc(NC(=O)c3ccncc3)ccc2O1	.	.	-2	.	.	.
COc1ccc(NC(=O)N2C[C@@H]3[C@H](c4ccccc42)[C@H](CO)N3C(=O)C2CCCC2)cc1	.	.	-10	.	.	.
COc1ccc(/C=C/c2nc3ccccc3n2C)cc1	22	10	13*	4	3	-3
Cc1onc(-c2ccccc2)c1-c1nc2cc(Cl)ccc2c(=O)o1	-5	-16	0	36*	-6	3
COc1ccc(S(=O)(=O)N(C)C[C@@H]2Oc3ccc(NC(=O)c4ccncc4)cc3C(=O)N([C@@H](C)CO)C[C@@H]2C)cc1	.	.	1	.	.	.
CCc1ccc(NC(=O)/C(C#N)=C\c2ccc(OC)c(C(=O)O)c2)cc1	-4	5	-1	0	-7	2
O=C1C(NS(=O)(=O)c2ccc(Br)cc2)=C(N2CCCCC2)C(=O)c2ccccc21	4	-1	1	12	-19	1
CNC[C@@H]1Oc2cc(-c3ccc(C(=O)N(C)C)cc3)ccc2S(=O)(=O)N([C@H](C)CO)C[C@H]1C	.	.	1	.	.	.
C=CCN1C(=O)/C(=C/c2ccc(Br)s2)C(=O)NC1=S	4	72*	-2	.	-26	-5
